# Source: PubChem BioAssay
# Sm TGR inh = blocks Schistosoma mansoni thioredoxin glutathione reductase; Q962Y6; purified TGR, DTNB reduction, TNB absorbance 405 nm; Potency, µM (doses to about 114 µM), for inactives: at the highest dose activity change, negative = inhibition, actives largely listed as inhibitors; 3% of 360,000 active; AID 485364; note: potency is the fitted concentration of half-maximal effect; nearly all actives have a fitted effect of over 60% in size
#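 Kinetic colorimetric format: TGR-catalysed, NADPH-driven DTNB reduction monitored via TNB absorbance. Enzyme dispensed at 20 nM; compound exposure 15 min at room temperature before reaction start.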
# HCMV antiviral = inhibitors of human cytomegalovirus; HFF cells, HCMV-luciferase reporter, 72 h; active compounds read low; activity change, negative = inhibition, % at 57.5 µM; 4.5% of 410,000 active; in the data active = activity change below about -60%; inconclusive = no clear call, values can overlap the other calls; inactive = above about -39%
#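 Two-dose cell screen: HFF monolayers treated with compounds and infected with luciferase-expressing HCMV at 1 PFU/cell, 72 h at 37C, then lysed for luciferase measurement.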
# FBPA Giardia inh = blocks Giardia fructose-bisphosphate aldolase activity; A8B2U2; purified Giardia FBPA; Potency, µM (titrated, usually from 59.6 µM), for inactives: at the highest dose activity, negative = inhibition, most hits filed as inhibitors; 0.71% of 290,000 active; note: potency is the fitted concentration of half-maximal effect; nearly all actives have a fitted effect of over 55% in size
# Target sequence (A8B2U2 whole entry, looked up): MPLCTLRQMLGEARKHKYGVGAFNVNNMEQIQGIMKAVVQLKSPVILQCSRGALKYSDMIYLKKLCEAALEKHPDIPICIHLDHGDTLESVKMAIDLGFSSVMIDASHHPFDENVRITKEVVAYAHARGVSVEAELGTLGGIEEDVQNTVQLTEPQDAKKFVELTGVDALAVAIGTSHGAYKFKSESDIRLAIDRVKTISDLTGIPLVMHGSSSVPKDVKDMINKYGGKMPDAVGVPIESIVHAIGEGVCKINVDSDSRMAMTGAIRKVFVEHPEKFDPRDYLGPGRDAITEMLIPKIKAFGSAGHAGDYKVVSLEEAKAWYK
#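 Giardia FBPA (40 nM reagent) was preincubated 10 min at RT with compound (up to 57.5 uM final), then substrate plus GAPDH/TPI/NAD/arsenate coupling system with diaphorase/resazurin was added; resorufin fluorescence (525/598 nm) was read after 20 min.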
# Pf growth 96h = inhibits malaria parasite growth, 96 h; Potency, µM (titrated, usually from 28.7 µM), without a hit: at the highest dose activity change, negative = inhibition, hits mostly inhibitors; 6.9% of 320,000 active; P. falciparum luciferase reporter growth, 96 h; note: potency is the fitted concentration of half-maximal effect
#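 Two-generation exposure (96 h) targets delayed-death phenotype. Reporter parasites carrying integrated firefly luciferase, in red cells at 2% hematocrit and 0.05% parasitemia final, kept at 37 C, 5% CO2; luminescence loss indicates inhibition.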
# Pf growth 48h = inhibits P. falciparum growth in the first generation, 48 h; 5.9% of 310,000 active; AID 504832; Potency, µM (highest dose often 28.7 µM), for inactives: at the top dose activity change, negative = inhibition, most hits filed as inhibitors; P. falciparum luciferase growth in erythrocytes, 48 h; note: potency is the fitted concentration of half-maximal effect
#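 A one-generation exposure of luciferase-tagged malaria parasites in RPMI 1640/Albumax erythrocyte culture, 37 C and 5% CO2. Inhibition is inferred from decreased luminescence after adding detection reagent.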
# Active calls of the source: *; ? = inconclusive; / = no result given; [ ] = remark or other dose. In the library only some 14% were active in any assay of this set; here they are far more common. Unless noted, calls come from the whole dose curve; as a rule, active = well fitted curve in the direction sought with a large enough effect; inconclusive = small, poorly fitted or top-dose-only effect, or another doubt; inactive = no such curve, though single readings can be large; an effect the other way counts as inactive or inconclusive. % is set by controls: 0 for no effect and ±100 for the full control effect.
SMILES,Sm TGR inh,HCMV antiviral,FBPA Giardia inh,Pf growth 96h,Pf growth 48h
COC(=O)c1cn(NC(=O)c2cc(OC)c(OC)c(OC)c2)c(=O)c2ccccc12,7%,?,4%,3.3µM*,4%
CC(C)CC(=O)Nc1nnc(SCC(=O)Nc2nccs2)s1,-2%,-63*,-4%,57%,-3%
O=[N+]([O-])c1ccc(Sc2ncccn2)c([N+](=O)[O-])c1,10µM*,-97*,-10%,3.3µM*,13µM*
COc1ccccc1NC(=O)CCn1cnc2onc(-c3ccc(F)cc3)c2c1=O,9%,0,/,/,/
Cc1ccc(C(=O)NC(=S)Nc2cccc3c(C)cc(C)nc23)cc1,2%,2,-15%,12µM*,?
CC1CCN(CCCOc2ccc(Br)cc2Cl)CC1,-9%,28,?,-11%,-22%
O=S(=O)(NCC(c1ccc2c(c1)OCO2)N1CCOCC1)c1ccccc1 (stereo unspecified),-3%,-19,/,-1%,2%
CCOC(=O)C1CCN(C2CCN(C(=O)c3oc4c(F)cccc4c3C)CC2)CC1,1%,3,/,?,8.3µM*
Cn1nccc1C(=O)Nc1sc2c(c1C#N)CCCC2,-6%,61,/,24%,25%
O=C(CSc1ncccn1)NN=C1CCCCCC1,-11%,-25,7%,-2%,31%
Cc1c(Cl)cccc1NC(=O)c1cnc2sc(N3CCOCC3)nn2c1=O,-2%,-5,/,/,/
CC(=O)OC1CC[C@@]2(C)C(CC[C@@]3(C)C2CC=C2C4CC(C)(C)CC[C@]4(C)CC[C@@]23C)C1(C)C (stereo partly specified),/,/,10%,/,/
CC(Cc1cccs1)NC(=O)Nc1ccccc1 (stereo unspecified),0%,-29,-2%,2.9µM*,42%
CC(C)OC(=O)c1cc2c(OC[C@@H](O)CNC(C)(C)C)cccc2[nH]1,/,/,0%,/,/
Cc1ccc(S(=O)(=O)n2nc(-c3ccco3)nc2N)cc1,?,-67*,-3%,24%,0%
CCN(CC)c1cc2c(cc1F)c(=O)c(S(=O)(=O)c1cccc(C)c1)cn2C,17%,-64*,/,/,/
COc1ccc(Br)cc1/C=C/C(=O)c1ccc(NC(C)=O)cc1,-4%,-98*,8%,288%,-85%
Cc1ccc(/C=N/NC(=O)c2c[nH]c3ccccc23)s1,2%,-72*,/,3%,47%
Cc1cc(C)c2c(CN3CCCCC3)cc(=O)oc2c1,34%,10,4%,4%,17%
Cc1ccc2c(C)c(C(=O)N3CCN(C4CCS(=O)(=O)C4)CC3)oc2c1C (stereo unspecified),-16%,33,/,?,-14%
Cc1ccc(C(C(=O)NC2CCCCC2)N(C(=O)CCCC(=O)Nc2ccccn2)c2ccc3c(c2)OCCO3)cc1 (stereo unspecified),0%,-63*,0%,?,?
COc1ccc(CN(C(=O)c2ccc(-c3ccccc3)[nH]2)C(C(=O)NCC2CCCO2)c2ccc(C)o2)cc1 (stereo unspecified),-22%,0,-24%,6.6µM*,8.3µM*
COc1ccc(-c2nc(CSCC(=O)N3CCN(c4cccc(C)c4C)CC3)c(C)o2)cc1OC,-4%,-93*,/,/,/
C/C(N)=C(/C#N)C(=O)CSc1nnc(Nc2ccccc2C)s1,-4%,85,-9%,7.4µM*,58%
CCc1nc(Cl)c(C#N)c2c1CCCC2,-3%,-88*,8%,?,15%
CCOc1ccc(N2CC(C(=O)Nc3cc(OCC)c(N4CCOCC4)cc3OCC)CC2=O)cc1 (stereo unspecified),0%,-39,/,0%,?
COc1ccc(C2=CC(=O)C[C@H](c3ccc(Cl)cc3)C2)cc1,-1%,3,/,?,?
CCCn1c(CN2CCN(C(=O)OCC)CC2)nc2cc(NC(=O)CC)ccc21,14%,-31,-24%,50%,?
COc1ccc(-n2nc3c(N4CCC(C(=O)NCc5ccccc5C)CC4)nnc(C)c3c2C)cc1,6%,?,/,?,?
CCOc1cccc(C(=O)N(Cc2ccco2)C2CCS(=O)(=O)C2)c1 (stereo unspecified),35µM*,5,4%,-10%,-9%
